Laboratory results reported in PubChem BioAssay AID1347426 (Functional Genomics Laboratory (NCATS/FGL), 2020).
Among all 31,000 sequences or so, about 1,400 (4.5%) were called active. Many of the other results were omitted from the sample, so actives are more common in it than they were. Values without a mark were called inactive.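 Rule for the calls: active = median seed-adjusted z-score above 1 or below -1; inactive = the rest.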

assay: Novel Modifiers of Survival Motor Neuron (SMN) Protein: Gene Identification via Genome-wide siRNA Screen; conditions: HEK293T SMN2-luciferase reporter, siRNA knockdown, 72 h; actives lie on both sides;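 note: luminescence tracks full-length SMN protein made from the SMN2 reporter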
How it was run: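 Luciferase signal, proportional to full-length SMN made from an SMN2 cDNA reporter in stable HEK293T cells, was read 72 h after siRNA reverse transfection. Values were expressed as MAD scores after non-targeting-control normalization and log10 conversion; seed analysis flagged off-targets.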

| Sequence | median seed-adjusted z-score |
| --- | --- |
| GCAUUAACCCAAUUGCUCUTT against EDNRB | 0.119 |
| GAGCUGACUUCGGAACUAATT against LCN2 | 0.123 |
| GGACUGUACAACACUCUGATT against TGFB3 | -0.354 |
| GUCAGAUACAUGAACCAGATT against JMJD1A | 0.466 |
| CGUGUGGACUUGACAAGCATT against OBSCN | -0.798 |
| GCAUCUGUGAGGAUAUUGATT against FBN3 | 0.264 |
| GGAUUAUAUUGACAUCAGUTT against DLST | 1.16 (active) |
| CCACCGAGCUAACAUCUGATT against MFAP3L | 1.03 (active) |
| AAACAACUCGAUUUCGAAATT against PCDHB13 | -0.293 |
| GCCUUAUGUAUGCACAGAATT against HKR1 | -0.358 |
| UGGAAUAAGUGGGCUCUGATT against ADM | 0.65 |
| GGCCUUACUUAUUUGUGGATT against MAP2K5 | 0.986 |
| CUACGAAUCUGUGAAUGAATT against ERH | -1.25 (active) |
| GAACAAUCAUUGCAUCGGATT against CPB2 | -0.62 |
| CGAAGUUCACUAUCGAACATT against DNAH11 | 0.104 |
| CAGUGCUCAUGGAACUCUUTT against HMGCS2 | -0.465 |
| AAAUGUAACCUUUUGCUUUTT against DAD1 | -0.45 |
| CACCUACGAUAGCUACUAUTT against NKTR | -1.1 (active) |
| AGAGGUCCUUCAAAACAGATT against ENTPD6 | 0.438 |
| GGAGUGUGAUGAUUCGUGATT against DGKK | 0 |
| CACUAGGAAUCACACCGUUTT against TINAG | 0.374 |
| GGAUAUGGUUAAUAGGAGATT against SMC6 | 0.227 |

| Sequence | median seed-adjusted z-score |
| --- | --- |
| CCAUCUCCUCUGAAACGUATT against RREB1 | -0.414 |
| AAACAAUUCCAGUCCAGUUTT against IL8RA | 0.316 |
| GGUAAUCUUUAUGAAGAGATT against GCM1 | 0.0197 |
| AUCCUUAUUUGACACGAAATT against HOXC8 | -0.0285 |
| ACAAAGCUGCUGUGCUAUATT against BET1 | 0.394 |
| GACCAGAUAUUUGCCUAUUTT against CYFIP1 | -0.377 |
| CAUUGAGACCUAUCUGCUATT against MYH11 | 0 |
| CAGCAGAACGUGUACGAGATT against ZBTB7A | -0.344 |
| GGAGCUGAAUGAGCUGACATT against OSBPL7 | 0 |
| CAACAUUGGAAAAUACAGATT against LAP3 | 0.0175 |
| GCACUUUAGAAUCACACGATT against TRMT6 | 0.069 |
| CGGAGAACAUUGUUGUUCUTT against TMTC2 | 0.0277 |
| CAGGAUCUGUUCAACCAAATT against VWA2 | 0.584 |
| AGAGGUACGUCUACAGUAUTT against F2R | -0.392 |
| GAUCCAUAGUACACGAAUATT against ADAM7 | -0.0638 |
| CAUUCGCUCUCAUACUGGATT against CTCF | -0.0821 |
| GGGAAGUGGUAAAUAAAGATT against MCM7 | 0.0993 |
| GCAAUCGGGUGGUAUCAUATT against COPS5 | -0.124 |
| GGGUAUUCUGGGCAUGAAATT against NANS | -1.54 (active) |
| CCAGACCUCAUGUCACAGATT against ZNF777 | 0.128 |
| GGCUUAAUGUGGUGAUGUUTT against COL7A1 | 1.08 (active) |
| CGGAAGCAGUUCCAACUUUTT against AKAP8 | -0.252 |

| Sequence | median seed-adjusted z-score |
| --- | --- |
| GAGCAAGACUUCUACGUGATT against SERPINA5 | -1.01 (active) |
| AGAUGAUCGCUGAGUUCAATT against TNNC2 | -0.773 |
| GUCUUUAAUGCGCACUAUATT against FEZF1 | 0.155 |
| ACAGAUCCAUUUUUAGGGATT against PKIG | 0.0916 |
| AGAUCUCGUGGUUCUGGAATT against RPUSD1 | 0.327 |
| GGAUCUCAUGAGGCGAAUATT against EIF5 | 0.362 |
| CCAAUAUUCGACUUGCGUATT against XPO1 | 1.12 (active) |
| CGAAAUACGUGGAACUCAUTT against ACE | 0.0874 |
| GAAUCCUCCCAAUUGAUCATT against LSG1 | 1.31 (active) |
| CAAUUAAGUUGGAUCCUUUTT against WARS2 | 0.21 |
| GGAAUUUAAGUGAUAGUGATT against CPEB2 | -0.00928 |
| GGAGAUCGUUCUGCACAGATT against PAEP | -0.0632 |
| CAGUCCUACAGGUUCAUCATT against PIP5K1C | -0.13 |
| GCUUAGGUCUUGCUCUCAATT against YWHAE | 1.38 (active) |
| GCCUCGUUCUGAAGACGAUTT against LIPC | 0.244 |
| AGAAGAUUCUUGUAUUUAUTT against IL24 | -0.125 |
| GCAUCCGGAUUCUUGAUGATT against PGK2 | -0.127 |
| GAUUGGACCUAACAAUGGATT against NEIL3 | 0.0736 |
| GAAGAACUCGAUCAGCUAATT against MYH4 | -1.8 (active) |
| AGCUCCCUGCCUUUAAUAATT against CHPF | 0.248 |
| CCACUAGCUGAUUACUAUATT against MED6 | -2.15 (active) |
| CGAGCUACACUGUCCACUUTT against CSGLCA-T | 0.146 |

| Sequence | median seed-adjusted z-score |
| --- | --- |
| GGGACAUGGGAAUGCAAUATT against MSR1 | 0.0743 |
| AGAUCAACCUGCUUCCCGATT against PDK2 | -0.481 |
| GCUAUAUCAGGAUGAGAUATT against ATG5 | -0.0597 |
| GGACAUCUGGGUGAAGUUUTT against SNRPF | -2.66 (active) |
| GCAGGGUGCACAUAUCAUUTT against VNN3 | 0.343 |
| GGAAGGAGCUGUCACGCAATT against MED26 | -1.86 (active) |
| GCACUACUCCGAGAAGUUATT against NEK6 | -0.674 |
| CAACCACACUAACGAGAUUTT against GLRX | -0.0561 |
| GGAGAACCACAGUUGCUUUTT against IL17RA | -1.29 (active) |
| CACGGUAUAUGUUAGAGUATT against DSG3 | 0 |
| CACUAUCAGUUGGAACAGATT against CD36 | -0.000845 |
| GCACCUUCCUGCUAAGAUUTT against STAT3 | 0 |
| GCUGUGCGUUCUUCACAAATT against RAB17 | 0.473 |
| CCACAAAGACCGUCGCUUUTT against RHOBTB2 | -0.139 |
| CAUACACUCUACUCCUGCUTT against CDH26 | 0 |
| GCAUGGGAAUCAUUGUGCUTT against PPIL1 | 0.166 |
| GCGAUAUUAUCAUACUGGATT against ZNF470 | -1.26 (active) |
| GGUCAAUUCAGUGAAGAUATT against ARL8B | -0.477 |
| GGAUGCUUCUGAAUAGAAATT against BIRC7 | -1.44 (active) |
| CUUUUGCCUGUAGCCCAUATT against GCS1 | 0.819 |
| GAAAUUGAUAAGCAAAGUATT against TRO | 2.04 (active) |
| CGAGGAUAUUGACUGGGUATT against PRKCZ | -0.175 |

| Sequence | median seed-adjusted z-score |
| --- | --- |
| GAACACUCUAUGUCUAAUATT against MYNN | 0.0702 |
| CUACAAGACAGGCAAUCUATT against IFI30 | 0.401 |
| CCAGAUUGCUAGUAUCUCATT against TRAK1 | 0.298 |
| CGUCAAUUCCGGUACACUUTT against PIGM | 1.36 (active) |
| AAAGCAAGCUGUUACAAAATT against ACAT2 | 1.25 (active) |
| CGUCUAUACUUACAAGCUUTT against SF3B3 | -2.53 (active) |
| UCACGGCUCUGUUGAAUGUTT against DUSP4 | -0.176 |
| CAUCAGGAAUUACGGGACATT against GPR123 | 0 |
| GCCCACUGACCAUACCUCATT against NAT6 | -0.327 |
| CCUUAAUCCUUUGUUAACATT against KPNA6 | -1.54 (active) |
| CGUUCGGUCUGACGCAGUATT against LRP5 | -1 (active) |
| GAUUCUAGGAUAAGCACUATT against KLK8 | 0.736 |
| GAACAUCUCUUGUGGUAUUTT against SLC22A16 | 0.0878 |
| GAGCUGCAACUGACAUCUUTT against PLTP | 1.09 (active) |
| CACUAUCUAUUCCACCUUUTT against HTR1A | 0 |
| CGCGCAACAUCGUCAAGUATT against LPHN1 | -1.03 (active) |
| ACAUGUUCCUCACCUUAAATT against SLC6A1 | -0.122 |
| GGAUGACAGUCUCAUUGCATT against GON4L | 0.116 |
| GCCUAUUAUGGACAACAAUTT against IKZF2 | 0.514 |
| GCAGAUUUUGAGCAACUGATT against TRIM5 | 0.0758 |
| GCAAGACCGUGAGACAACUTT against SENP7 | 0.547 |
